This is an account of results in PubChem BioAssay AID488890 (Southern Research Specialized Biocontainment Screening …, 2010).

About 1,300 (0.41%) of roughly 320,000 compounds were called active. Another 3% or so got no clear call; they are omitted. How the calls were made is not given here. Only a sample is shown. Results with a measured potency or affinity are listed apart.

A short description of the test: growth inhibition of non-replicating M. tuberculosis (AID 488890).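 Further: plate controls were DMSO cells for no effect and high antibiotic wells for full effect.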 Particulars: Mycobacterium tuberculosis non-replicating, at 25 µM, stronger effect = higher value.
Usually inhibition stands for the drop in the measured response relative to a control, in per cent. On to `Cc1cc(C(=O)Nc2ccccc2C)on1`, for which the inhibition is -6.92%. To `CCCC(=O)Nc1ccc(C(=O)/C=C/c2ccc(SC)cc2)cc1` belongs 42.6%; to `COc1cc2c(cc1OC)C(c1cc3cccc(C)c3[nH]c1=O)N(C(=O)c1ccco1)CC2` (stereo not given), 30.4%; to `COc1ccc(NC(=S)NCc2ccc(F)cc2)c(OC)c1`, 14.9%.

On to `CC1CCN(C(=O)CN(CCc2ccccc2)S(C)(=O)=O)CC1`, for which the inhibition is -0.19%. As to `O=C(O)CCCN1C(=O)/C(=C/c2ccncc2)SC1=S`, the inhibition is 65%.

As for `O=C(O)CCN1C(=O)/C(=C\c2ccncc2)SC1=S`, the inhibition stood at 38.8%. Regarding `Cn1c(CNC(=O)CNS(=O)(=O)c2ccccc2)cc(=O)n(C)c1=O`, the inhibition was -2.98%. Regarding `CCCCn1c(N)c(N(CC)C(=O)CCc2ccccc2)c(=O)[nH]c1=O`, the inhibition came out at 9.68%. To `O=C(c1cccc(F)c1F)N1CCCC1` belongs -8.96%. `O=C(c1cccc2ccccc12)N1CCCCC1`: the inhibition is -8.51%. For `CCOP(=O)(OCC)C(NC(=O)C(F)(F)F)c1ccccc1` (stereo not given), the inhibition was found to be 3.99%. With `COc1ccc(S(=O)(=O)CCC(=O)NCCc2cccc(C)c2)cc1`, the inhibition was -8.54%. For `CCOc1ccc(C(=O)CC(=O)C(=O)NCCc2ccc(OC)c(OC)c2)cc1`, the inhibition is 31.3%. `Cc1nc2cc(NS(=O)(=O)c3ccccc3F)ccc2s1`: the inhibition stood at 3.43%. On to `COc1ccccc1Oc1cc(-n2nc(C)cc2C)ncn1`, for which the inhibition was 30%. To `CCOC(=O)c1cnc(Nc2nc3ccccc3o2)nc1CSc1ncccn1` belongs 1.64%.

Take `CCOC(=O)c1cnc(Nc2nc3ccccc3o2)nc1CSC(=S)N(CC)CC`: the inhibition is 28.1%.

As for `CCn1ncc(C(=O)Nc2ccc(F)cc2)c1C`, the inhibition was -7.3%. In the case of `O=C(CCn1c(=S)[nH]c2ccccc2c1=O)Nc1cccc(Cl)c1`, the inhibition is -2.2%.

Regarding `COc1ccccc1OCC(O)Cn1c(=N)n(Cc2ccccc2)c2ccccc21` (stereo not given), the inhibition was found to be 45%. Then `N=c1n(Cc2ccccc2)c2ccccc2n1CC(O)COc1ccccc1` (stereo not given), with 70.8%; and `CC(=O)Nc1ccc(OCC(O)Cn2nc(C)c(C(C)=O)c2C)cc1` (stereo not given), with -9.63%.

As to `COc1ccc(C(=O)C2CCCN(C(=O)c3c4c(nn3C)CCCC4)C2)cc1F` (stereo not given), the inhibition was -19.7%. Then `COC(=O)c1ccc(NC(=O)C2C3C=CC(O3)C2C(=O)O)cc1` (stereo not given), with 5.13%. For `COC(=O)Cc1ccc(NC(=O)c2ccc(Br)o2)cc1`, the inhibition was 72.6%. In the case of `O=C(Nc1ccc2c(c1)Cc1ccccc1-2)c1ccc(Br)o1`, the inhibition was 53.9%.

As to `Cc1ccc(C(=O)Nc2ccc3c(c2)CCC3)o1`, the inhibition was found to be 79.8%. Then `CCOC(=O)c1ccc(NC(=O)C2C3C=CC(O3)C2C(=O)O)cc1` (stereo not given), with 20.5%.

`CCN(CC)c1ccc(NC(=O)c2ccc(Br)o2)cc1`: the inhibition is 52.8%. Consider `CC(NC(=O)CCSCCC(=O)NC(C)c1ccccc1)c1ccccc1` (stereo not given), for which the inhibition came to 21.4%. As for `Cc1cc(C(=O)N2CCN(c3ccc(F)cc3)CC2)on1`, the inhibition amounted to 53.3%. Then `COc1ccc(C2=NS(=O)(=O)N(C)C(C(=O)Nc3ccc(OC)c(OC)c3)=C2)cc1`, with 17.6%; and `NC(=O)CC(NC(=O)c1ccc(Br)cc1)c1ccc(NC2CCCCCC2)c([N+](=O)[O-])c1` (stereo not given), with 7.44%.

`CC1(C)CC(=O)c2cc(C(=O)O)c(=O)n(-c3ccccc3)c2C1`: the inhibition came out at 15.2%. Consider `CC1(C)CC(=O)c2cc(C(=O)Nn3cnnc3)c(=O)n(-c3ccccc3)c2C1`, for which the inhibition was determined as 9%. To `COc1ccccc1CCC(=O)OCC(=O)NCc1ccc(OC)c(OC)c1` belongs -1.1%; to `COc1ccccc1C1NC(=O)CCC1[N+](=O)[O-]` (stereo not given), 3.51%; to `O=[N+]([O-])c1c(Nc2ccccc2O)ccc2nonc12`, 61.7%.

Consider `O=C(O)c1ccccc1Nc1ccc([N+](=O)[O-])c2nonc12`, for which the inhibition was determined as 8.28%.

As for `O=C(O)c1cccc(Nc2ccc([N+](=O)[O-])c3nonc23)c1`, the inhibition is 16.5%. Then `O=C(O)c1ccc(Nc2ccc([N+](=O)[O-])c3nonc23)cc1`, with 25.2%; and `NS(=O)(=O)c1ccc(Nc2ccc([N+](=O)[O-])c3nonc23)cc1`, with 66.5%.

On to `CCOc1ccc(Nc2ccc3nonc3c2[N+](=O)[O-])cc1`, for which the inhibition was -4.04%.

For the compound `COc1ccccc1N1C(=S)N=C(Nc2c(C)cccc2C)C12CCCC2`, the inhibition stood at 15.9%. As to `CC(C)(C)NC(=O)C1CCCN(S(=O)(=O)c2ccc(-n3cnnn3)cc2)C1` (stereo not given), the inhibition is 17%. Then `COC(=O)CNC(=O)CSc1nnc2cc(C)c3ccccc3n12`, with -0.34%; and `CC(/C=C/C1[C@H](C)C[C@H](O[C@@H]2O[C@H](CO)[C@@H](O)[C@H](O)[C@H]2O)CC1(C)C)O[C@H]1O[C@H](CO)[C@@H](O)[C@H](O)[C@H]1O` (stereo not given in full), with -10.5%.

`Cc1ccc2c(-c3ccc([N+](=O)[O-])cc3)cc(=O)[nH]c2c1`: the inhibition was -4.88%. Take `Cc1cccn2c(=O)c(C=Nc3ccccc3)c(NCc3ccco3)nc12`: the inhibition turned out to be 56.2%. To `Cc1ccc2nc(NCc3ccco3)c(C=NCc3ccco3)c(=O)n2c1` belongs 0.74%. With `O=C(CN1CCN(S(=O)(=O)c2ccccc2)CC1)NC(=O)NCc1ccco1`, the inhibition is 1.38%. To `O=C(O)c1ccccc1NCc1ccncc1` belongs 4.81%; to `C[C@]12CCC(=O)C=C1CCC1C2CC[C@@]2(C)C1CC[C@]2(C)O` (stereo not given in full), 11.1%; to `CCOC(=O)c1cc(-c2ccc(/C=N\n3cnnc3)o2)ccc1Cl`, 10%. To `O=Cc1ccc(-c2ccc(C(=O)O)cc2)o1` belongs -8.13%. Then `CCCCOC(=O)c1ccc(-c2ccc(/C=N/NC(=S)NCC)o2)cc1`, with 73.2%; and `CCCCOC(=O)c1cc(-c2ccc(/C=N/n3cnnc3)o2)ccc1Cl`, with 75.6%; and `CC(=O)C1=C(O)C(=O)N(CCC(=O)O)C1c1cccc(F)c1` (stereo not given), with -0.65%. With `CCCC(=O)NNc1c2ccccc2nc2ccccc12`, the inhibition is 74.5%. In the case of `O=C(NNc1c2ccccc2nc2ccccc12)c1ccc(O)cc1`, the inhibition was 42%.

Consider `CCOc1ccc(S(=O)(=O)Nc2ccc(C(=O)NCCCN3CCOCC3)cc2)cc1`, for which the inhibition was -11.7%.

In the case of `CCC(C)C(NC(=O)C1CCC(C)CC1)C(=O)NCc1ccco1` (stereo not given), the inhibition was -7.14%. To `C/C(=N/NC(=O)CNC(=O)c1ccccn1)c1ccc([N+](=O)[O-])cc1` belongs -2.72%; to `C/C(=N\NC(=O)C(c1ccccc1)c1ccccc1)c1ccccn1`, 78.2%. Then `O=S(=O)(c1ccc2nc(-c3ccccc3)[nH]c2c1)N1CCN(c2ccc(Cl)cc2)CC1`, with -14.5%; and `C/C(=N\Nc1ncc(Cl)cc1Cl)c1ccc(OC(F)F)cc1`, with 66.3%; and `COc1ccc(/C(C)=N/Nc2ccccc2Cl)c(O)c1`, with 9.47%. Then `COc1ccc([N+](=O)[O-])cc1NC(=O)c1cn(-c2ccc(Cl)cc2)c(=O)c2ccccc12`, with -16.7%; and `N#CC1=C(N)Oc2nc[nH]c(=O)c2C1c1cccs1` (stereo not given), with -24.7%; and `Cc1cc(C)n2nc(N)c(N=Nc3cccc(Cl)c3)c2n1`, with 79.2%.

Turning to `Cc1cc(C)n2nc(N)c(N=Nc3ccc(Cl)cc3)c2n1`, the inhibition came out at 74.1%. To `O=C1N/C(=N/c2ccccn2)SC1Cc1ccccc1` (stereo not given) belongs 61.6%; to `Cc1ccc(CC2S/C(=N/c3ccccn3)NC2=O)cc1` (stereo not given), 21.2%; to `Cn1ccnc1SCC(=O)Nc1cccc(O)c1`, 1.05%. As for `CC/C(=N/Nc1ccccc1Cl)c1cnnc(-c2ccccc2)n1`, the inhibition amounted to 5.04%. Then `COCCNC(=O)Cn1cc(C(=O)c2ccccc2F)c2ccccc21`, with 6.99%. For the compound `CCC(NC(=O)c1cc(COc2cncc(Cl)c2)on1)c1ccncc1` (stereo not given), the inhibition was 21.9%. Then `CCC(NC(=O)c1cc(COc2cncc(Cl)c2)on1)c1ccc(C)cc1` (stereo not given), with 61.6%; and `COCCCN1C(=O)C(=O)/C(=C(/O)c2ccc(OC(C)C)cc2)C1c1ccc(O)c(OC)c1` (stereo not given), with -2.98%; and `CCc1cc2cccc(C)c2nc1SCC(=O)NNC(=O)c1ccco1`, with -10.6%. To `C=CCn1c(O)c(C(C)=Nc2ccc(C(=O)O)cc2)c(=O)[nH]c1=O` belongs 6.37%; to `C=CCn1c(O)c(C(C)=Nc2ccc(NC(C)=O)cc2)c(=O)[nH]c1=O`, -9.1%. Then `O=C(Nc1ccc(Cl)c(Cl)c1)C1=Cc2ccccc2OC1`, with 58%. With `O=S(=O)(Nc1ccc(Cl)c(Cl)c1)N1CCOCC1`, the inhibition is -2.78%.

`COc1ccc(S(=O)(=O)N2CCCCCC2)cc1NC(=O)CN1C(=O)CNC1=O`: the inhibition is 13.3%. To `CCNC(=O)C(=O)NCC(c1cccs1)S(=O)(=O)c1ccc(C)cc1` (stereo not given) belongs 2.12%; to `CN(C)c1cc[n+](CC(=O)Nc2ccc(Cl)cc2)cc1`, 9.15%; to `COc1ccccc1-c1nc2cc(Cl)ccc2c(=O)n1O`, 9.28%.

Take `O=C(O)c1ccccc1-c1nc2cc(Cl)ccc2c(=O)n1O`: the inhibition was -1.37%. Then `O=c1c2cc(Br)ccc2nc(-c2ccccc2)n1O`, with 78.6%; and `CCc1nc2ccc(Br)cc2c(=O)n1-c1ccccc1C(F)(F)F`, with 26.9%. `O=C(OCn1nnc2ccccc2c1=O)c1ccc(S(=O)(=O)N2CCOCC2)cc1`: the inhibition is 33.4%. Then `Cc1nn(-c2ccccc2)c(C)c1NC(=O)COC(=O)c1ccccc1OC(F)F`, with 9.15%; and `COc1ccc(NC(=O)C(c2ccccc2)c2ccccc2)c(OC)c1`, with -2.93%. Turning to `Nc1nc2nc(SCC(=O)N3CCCc4ccccc43)[nH]c2c(=O)[nH]1`, the inhibition came to 0.84%. To `CN(C)CCn1c2c(c(SCC(=O)Nc3ccc4c(c3)OCCO4)nc1=O)CCC2` belongs -16.4%; to `CC1CCN(C(=O)COC(=O)c2cc(Cl)cc(Cl)c2N)CC1`, 78.5%; to `O=C(CNC(=O)c1ccc(Br)o1)NC1CCCCCC1`, -0.81%. With `O=C(OCCCN1C(=O)c2ccccc2C1=O)c1ccco1`, the inhibition came out at 10.6%. With `O=C(OCCN1C(=O)c2ccccc2C1=O)c1ccco1`, the inhibition was determined as 15.3%. Consider `Cc1ccc(C(=O)OCC(=O)NC2CCCCC2)o1`, for which the inhibition was 36.7%.

Consider `O=C(COC(=O)c1ccc(Br)cc1)NC1CCCC1`, for which the inhibition was 46.5%.

Regarding `O=C(COC(=O)c1cc([N+](=O)[O-])ccc1Cl)NC1CCCC1`, the inhibition came to 73.8%. Then `Nc1c(Cl)cc(Cl)cc1C(=O)OCC(=O)N1CCOCC1`, with 17.1%; and `CCc1ccc(CNC(=O)CN2C(=O)COc3ccccc32)cc1`, with 14.8%; and `COc1ccc(S(=O)(=O)N2CCCC2CNC(=O)C(=O)NCc2ccc3c(c2)OCO3)cc1` (stereo not given), with 10.3%. `COC(=O)CCC(=O)OC1(C)C(=O)C=C2C=C(C3CC3)N(C3CCCC3)C=C2C1=O` (stereo not given): the inhibition is 21.8%. To `NC1=NC(=O)/C(=C/c2ccc(-c3ccc(S(N)(=O)=O)cc3)o2)S1` belongs -4.9%; to `Cc1ccc2c(C(=O)CN3CCN(C(=O)c4ccco4)CC3)c(C)[nH]c2c1`, 14%.
